From PubChem BioAssay
A number with no mark means an inactive call. Entries that show only a call come without a potency. For some of these results: Potency and affinity values are given separately. Active and inactive are the calls of the source. Unless noted, no rule for the calls is given here.

Legend:
[1] = antimalarial activity against Dd2 strain (AID 2302;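 active = growth inhibition above 50% at the single 2 µM test dose, taken to imply half-maximal potency below 2 µM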); conditions: P. falciparum Dd2 in RBCs, LDH growth readout, 72 h; at 2 µM; hits give high values
[2] = HepG2 cytotoxicity, primary screen, cytotoxicity control for P. falciparum antimalarial project, cell-based, ATP luminescence (AID 2303;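 active = inhibition above 50%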); conditions: HepG2 viability, 24-48 h, at 10 µM, hits give high values
[3] = target: L-lactate dehydrogenase (Plasmodium falciparum (isolate CDC / Honduras)) (UniProt Q27743); assay: PfLDH activity inhibition – cell lysate, 3D7 strain, counter-screen for P. falciparum growth inhibition project (AID 2304); conditions: P. falciparum 3D7 crude extract, LDH APAD/NBT absorbance; at 2 µM; hits give high values
L-lactate dehydrogenase (Plasmodium falciparum (isolate CDC / Honduras)), sequence (Q27743 whole entry, looked up): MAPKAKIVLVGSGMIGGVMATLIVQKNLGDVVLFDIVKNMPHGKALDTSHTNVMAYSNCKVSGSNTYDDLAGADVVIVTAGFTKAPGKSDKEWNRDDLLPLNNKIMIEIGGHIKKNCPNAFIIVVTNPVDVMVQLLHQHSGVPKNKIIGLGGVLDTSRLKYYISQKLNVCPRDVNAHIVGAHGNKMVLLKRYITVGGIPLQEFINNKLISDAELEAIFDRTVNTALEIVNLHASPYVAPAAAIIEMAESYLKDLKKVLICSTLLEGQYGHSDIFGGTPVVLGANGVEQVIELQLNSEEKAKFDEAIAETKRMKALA

[4] = inhibition of 3D7 malaria parasite growth – strain 3D7 (AID 2306); conditions: P. falciparum 3D7 erythrocytic growth, LDH absorbance, 72 h; at 2 µM; hits give high values
[5] = target: Calcium-dependent protein kinase 1 (Plasmodium falciparum (isolate 3D7)) (UniProt P62344); assay: PfCDPK1 kinase inhibitors, biochemical, TCAMS library (AID 1159585; cut-off not given, nearly all actives have IC50 up to about 0.98 µM;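 also: inhibitors leave more ATP so luminescence rises with inhibition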); conditions: recombinant PfCDPK1, Kinase-Glo ATP depletion luminescence
Calcium-dependent protein kinase 1 (Plasmodium falciparum (isolate 3D7)), sequence (P62344 whole entry, looked up): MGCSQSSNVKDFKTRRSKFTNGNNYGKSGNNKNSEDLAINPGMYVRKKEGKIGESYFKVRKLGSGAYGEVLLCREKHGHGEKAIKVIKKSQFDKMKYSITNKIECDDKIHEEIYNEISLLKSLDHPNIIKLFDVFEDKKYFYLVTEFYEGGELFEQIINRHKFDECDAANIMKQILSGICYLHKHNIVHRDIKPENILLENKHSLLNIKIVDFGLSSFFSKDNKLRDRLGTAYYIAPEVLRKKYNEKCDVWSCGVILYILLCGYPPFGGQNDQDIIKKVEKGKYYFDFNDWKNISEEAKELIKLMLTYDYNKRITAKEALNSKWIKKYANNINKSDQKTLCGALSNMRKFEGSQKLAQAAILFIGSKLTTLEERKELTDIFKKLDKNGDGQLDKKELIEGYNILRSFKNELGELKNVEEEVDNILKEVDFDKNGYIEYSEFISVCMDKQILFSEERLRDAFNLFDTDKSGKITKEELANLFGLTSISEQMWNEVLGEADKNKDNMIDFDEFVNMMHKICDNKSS

[6] = target: Plasmodium falciparum protein kinase 6 (PK6, PF3D7_1337100) (UniProt Q8IDW1); assay: PfPK6 kinase inhibitors, biochemical, TCAMS library (AID 1159586); conditions: recombinant PfPK6, Kinase-Glo ATP depletion luminescence
Plasmodium falciparum protein kinase 6 (PK6, PF3D7_1337100), sequence (Q8IDW1 1-305): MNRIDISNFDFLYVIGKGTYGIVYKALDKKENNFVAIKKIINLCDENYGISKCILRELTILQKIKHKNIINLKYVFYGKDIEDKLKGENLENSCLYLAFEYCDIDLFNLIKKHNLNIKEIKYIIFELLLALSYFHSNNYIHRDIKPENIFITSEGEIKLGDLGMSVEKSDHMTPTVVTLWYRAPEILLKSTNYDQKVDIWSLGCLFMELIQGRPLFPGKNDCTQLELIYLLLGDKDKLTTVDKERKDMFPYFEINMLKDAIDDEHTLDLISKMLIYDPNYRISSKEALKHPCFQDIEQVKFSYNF

[7] = target: Protein kinase 7 (PK7), Plasmodium falciparum 3D7 (PF3D7_0213400) (UniProt Q7YTF7); assay: inhibition of Plasmodium PK7 catalytic activity – biochemical, TCAMS antimalarial set, Kinase-Glo luminescence (AID 1159587); conditions: recombinant PfPK7, Kinase-Glo ATP depletion luminescence
Protein kinase 7 (PK7), Plasmodium falciparum 3D7 (PF3D7_0213400), sequence (Q7YTF7 1-343): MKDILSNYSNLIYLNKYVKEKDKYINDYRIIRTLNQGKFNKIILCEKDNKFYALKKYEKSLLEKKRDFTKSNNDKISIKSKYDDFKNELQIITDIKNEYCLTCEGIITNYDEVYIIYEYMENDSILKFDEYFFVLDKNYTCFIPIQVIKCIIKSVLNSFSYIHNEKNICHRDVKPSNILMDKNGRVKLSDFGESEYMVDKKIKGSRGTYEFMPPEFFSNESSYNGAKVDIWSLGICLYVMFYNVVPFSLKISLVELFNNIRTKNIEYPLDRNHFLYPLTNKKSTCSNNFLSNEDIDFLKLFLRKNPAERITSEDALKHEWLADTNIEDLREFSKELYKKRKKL

[8] = target: Calcium-dependent protein kinase 4 (Plasmodium falciparum (isolate 3D7)) (UniProt Q8IBS5); assay: PfCDPK4 kinase inhibitors, biochemical, TCAMS library (AID 1159588; cut-off not given, nearly all actives have IC50 up to about 0.91 µM); conditions: recombinant PfCDPK4, Kinase-Glo ATP depletion luminescence
Calcium-dependent protein kinase 4 (Plasmodium falciparum (isolate 3D7)), sequence (Q8IBS5 whole entry, looked up): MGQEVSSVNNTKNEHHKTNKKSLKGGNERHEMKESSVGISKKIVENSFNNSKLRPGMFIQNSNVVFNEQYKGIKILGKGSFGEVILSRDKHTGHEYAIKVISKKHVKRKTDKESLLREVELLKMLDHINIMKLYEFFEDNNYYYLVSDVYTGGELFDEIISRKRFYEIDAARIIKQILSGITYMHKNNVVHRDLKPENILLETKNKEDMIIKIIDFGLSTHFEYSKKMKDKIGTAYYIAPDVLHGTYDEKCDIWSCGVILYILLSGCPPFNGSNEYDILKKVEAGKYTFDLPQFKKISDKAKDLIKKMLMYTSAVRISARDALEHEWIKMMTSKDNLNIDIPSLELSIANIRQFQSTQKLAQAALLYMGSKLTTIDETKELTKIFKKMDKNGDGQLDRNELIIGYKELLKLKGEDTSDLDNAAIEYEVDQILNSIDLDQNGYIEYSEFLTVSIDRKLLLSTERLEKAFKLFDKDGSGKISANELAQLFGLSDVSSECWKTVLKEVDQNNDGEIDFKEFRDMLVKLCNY

Row | SMILES | growth inhibition [1] | inhibition [2] | inhibition [3] [%] | growth inhibition [4] | outcome [5] | outcome [6] | outcome [7] | outcome [8]
1 | Cc1nc2ccc3ccc(CNc4ccc(C#N)cc4)cc3c2c(=O)[nH]1 | 56% (active) | 55% (active) | 8 | 84% (active) | inactive | inactive | inactive | inactive
2 | O=C(NCCSCc1c(F)cccc1Cl)c1cnc2c(c1)nc(-c1cnc(-c3ccccc3)[nH]1)n2CCc1cnc[nH]1 | 45% | 10% | 0 | 93% (active) | inactive | inactive | inactive | inactive
3 | Oc1ccc(-c2nc3c(N4CCN(Cc5ccccc5)CC4)cccc3n2C2CCNCC2)cc1 | 7% | -1% | 0 | 85% (active) | inactive | inactive | inactive | inactive
4 | O=C(Nc1cccc(-c2cccc(-c3nc4ccc(C(F)(F)F)cc4[nH]3)c2)c1)c1cccnc1Cl | 58% (active) | 56% (active) | 1 | 95% (active) | inactive | inactive | inactive | inactive
5 | CCCc1c(C(=O)Nc2ccc3c(c2)CCN(C2CCC2)CC3)cnn1-c1ccc(Cl)cc1 | 12% | 64% (active) | 2 | 92% (active) | inactive | inactive | inactive | inactive
6 | O=C(Nc1ccc(OC2CCN(Cc3ccc(F)cc3)C2)cc1)c1cccs1 (stereo not given) | 92% (active) | 2% | 4 | 94% (active) | inactive | inactive | inactive | inactive
7 | CC(=O)N(C)c1cccc(C(=O)Nc2ccc(-c3cccc(-c4nc5ccc(C(F)(F)F)cc5[nH]4)c3)cc2)c1 | 10% | 79% (active) | -2 | 94% (active) | inactive | inactive | inactive | inactive
8 | Cc1cccc2[nH]c(-c3cccc(-c4cccc(NC(=O)Nc5ccsc5)c4)c3)nc12 | 41% | 15% | -3 | 102% (active) | inactive | inactive | inactive | inactive
9 | Cc1c(CN2CCC(N3CCC(C(=O)NC4CC4)CC3)CC2)[nH]c2c(Cl)cccc12 | 3% | 22% | 1 | 92% (active) | inactive | inactive | inactive | inactive
10 | Cc1cc(N)c2cc(NC(=O)/C=C/c3ccc([N+](=O)[O-])cc3)ccc2n1 | 80% (active) | 76% (active) | -2 | 100% (active) | inactive | inactive | inactive | inactive
11 | Cc1ccc(C)c(S(=O)(=O)Nc2ccc(Br)cc2C(=O)Nc2cccc(C(F)(F)F)c2)c1 | 98% (active) | 56% (active) | -7 | 81% (active) | inactive | inactive | inactive | inactive
12 | COc1cccc(NC(=O)c2cc(Br)cc(N3CCN(c4ccncc4)CC3)c2)c1 | 79% (active) | 30% | 0 | 100% (active) | inactive | inactive | inactive | inactive
13 | COc1ccc(CCN(C)CCOc2ccc(NC(=O)c3cccc4c(=O)c5cc(SC)ccc5[nH]c34)cc2)cc1OC | 82% (active) | 52% (active) | 0 | 97% (active) | inactive | inactive | inactive | inactive
14 | Cc1noc(C)c1S(=O)(=O)N(C)Cc1ccc(-c2ccc(Cl)cc2)o1 | 100% (active) | 10% | -3 | 100% (active) | inactive | inactive | inactive | inactive
15 | Cc1cc(C)c2cc(CNCCCNc3nc4ccccc4[nH]3)[nH]c2c1 | -2% | 32% | 3 | 102% (active) | inactive | inactive | inactive | inactive
16 | Cn1nc(-c2ccc(NC(=O)Nc3cc(C(F)(F)F)ccc3F)cc2)c2cnc(NCCc3cnc[nH]3)nc21 | 56% (active) | 15% | -3 | 99% (active) | inactive | inactive | inactive | inactive
17 | CCCCc1ccc(-c2ccc3[nH]c(C)c(Br)c(=O)c3c2)cc1 | 97% (active) | -10% | -2 | 97% (active) | inactive | inactive | inactive | inactive
18 | NC1=NC(c2ccccc2)N(c2ccc(Cl)c(Cl)c2)C(N)=N1 (stereo not given) | 0% | 13% | -2 | 94% (active) | inactive | inactive | inactive | inactive
19 | Cc1ccc(NC(=O)Nc2ccc(Cl)cc2)cc1-c1cccc(C(=O)Nc2ccc(F)cc2)c1 | 52% (active) | 8% | 5 | 96% (active) | inactive | inactive | inactive | inactive
20 | COc1cccc(CNc2noc(-c3c(-c4ccccc4)noc3C)n2)c1OC | 86% (active) | -3% | -2 | 97% (active) | inactive | inactive | inactive | inactive
